The list is not random: actives were taken first. Their share in the collection is about 3.4%.
PKM2 activator – PKM2 (human) enzyme activation; P14618; purified PKM2, Kinase-Glo ATP luminescence, activation; response scale: 0% is enzyme alone, no compound; Potency, µM (top dose mostly 57.5 µM), without a hit: top-dose activation, actives largely listed as activators; 260,000 compounds, 0.34% hits; AID 1631; note: potency is the fitted concentration of half-maximal effect; % is set by controls: 0 for no effect and ±100 for the full control effect; nearly all actives have a fitted effect of over 55% in size
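hPK-M2, >95% pure; 0.1 mM ADP / 0.5 mM PEP final; imidazole pH7.2 buffer w/ 7 mM MgCl2, 50 mM KCl; 1 h RT; Kinase-Glo lum. Intermediate enzyme activity for dual inhibitor/activator qHTS.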
VDR inhibitor – blocks the human vitamin D receptor | P11473 | VDR-SRC2-3 peptide fluorescence polarization, 2 h | Potency, µM, without a hit: max response, negative = inhibition, most hits filed as inhibitors | 400,000 compounds, 0.93% hits | AID 504847; note: potency is the fitted concentration of half-maximal effect; % is set by controls: 0 for no effect and ±100 for the full control effect
Target sequence (P11473 whole entry, looked up): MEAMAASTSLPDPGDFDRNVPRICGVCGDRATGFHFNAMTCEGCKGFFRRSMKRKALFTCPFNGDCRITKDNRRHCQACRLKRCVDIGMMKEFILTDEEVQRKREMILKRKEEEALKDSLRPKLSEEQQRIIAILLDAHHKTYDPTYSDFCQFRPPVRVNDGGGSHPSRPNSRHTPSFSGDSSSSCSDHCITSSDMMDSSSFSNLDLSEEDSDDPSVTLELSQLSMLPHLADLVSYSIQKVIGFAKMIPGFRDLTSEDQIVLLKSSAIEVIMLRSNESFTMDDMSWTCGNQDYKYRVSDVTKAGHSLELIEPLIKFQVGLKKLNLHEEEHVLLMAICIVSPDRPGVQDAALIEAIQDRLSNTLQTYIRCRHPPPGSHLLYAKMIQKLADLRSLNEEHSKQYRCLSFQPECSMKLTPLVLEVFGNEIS
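Reagent solutions, kept cold and dark, are dispensed first; compounds are then pinned in at 23 nl, plates briefly spun, and incubated 2 h at ambient temperature. Inhibition of VDR–SRC2-3 peptide binding is read by fluorescence polarization.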
GCN5L2 inh – inhibitors of human GCN5L2 histone acetyltransferase; Q92830; GCN5L2 HAT assay, ThioGlo1 CoA-SH fluorescence; Potency, µM (top dose mostly 58.9 µM), for inactives: top-dose activity change, negative = inhibition, most hits filed as inhibitors; 390,000 compounds, 0.21% hits; AID 504327; note: potency is the fitted concentration of half-maximal effect; % is set by controls: 0 for no effect and ±100 for the full control effect
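ThioGlo1-coupled HAT assay: 20nM GCN5L2, 70uM acetyl-CoA, 75uM H3(1-25) peptide, pH 7.5. Fluorescence read at 340/540nm at start and after 20 min at room temperature.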
PLK1 PBD inh – PLK1 (human) polo-box domain binding inhibition. P53350. Plk1 PBD binding of FITC phosphopeptide, fluorescence polarization. Potency, µM, for the others: max response, negative = inhibition, actives largely listed as inhibitors. 360,000 compounds, 2.8% hits; note: potency is the fitted concentration of half-maximal effect; series mostly up to about 57 µM; % is set by controls: 0 for no effect and ±100 for the full control effect; nearly all actives have a fitted effect of over 65% in size
GLS inh – blocks human kidney-isoform glutaminase activity. Potency, µM (doses to about 45.5 µM), for inactives: top-dose activity change, negative = inhibition, hits mostly inhibitors. GLS enzymatic activity, qHTS titration. 410,000 compounds, 0.21% hits; note: potency is the fitted concentration of half-maximal effect; % is set by controls: 0 for no effect and ±100 for the full control effect
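hKGA in 45 mM KH2PO4 (pH 8.2), 0.02% Tween-20 with compound, then 1mM L-Glutamine (stock as added) plus glutamate oxidase/HRP/Amplex red coupling mix. Fluorescence read initially and after 30 min at RT; signal change reflects glutamate formation.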
Mito fusion yeast – mitochondrial division inhibition or fusion activation; Potency, µM (series often up to 46.1 µM), inactives show top-dose growth rescue (activation), hits mostly activators; S. cerevisiae fusion-defective mutant growth rescue, CellTiterGlo 48 h; 320,000 compounds, 0.23% hits; note: potency is the fitted concentration of half-maximal effect; % of control where 0% means no effect; nearly all actives have a fitted effect of over 45% in size
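Read-out: ATP-based luminescence (CellTiterGlo, 10 min ambient) reporting growth of fusion-defective ts yeast after 48 hours at 37C on glycerol/ethanol YPEG medium in the presence of compound.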
HeLa tox – reduces HeLa cell viability in PKM2 activator counter-screen | shares compounds with PKM2 activator | HeLa viability, CellTiter-Glo ATP luminescence, 24 h | activity change, negative = cytotoxicity, % at 57.5 µM | 230 tested, under 10 active; note: % of control where 0% means no effect
TbPYK confirm – Trypanosoma brucei pyruvate kinase inhibition, cherry-pick confirmation; recombinant TbPYK, Kinase-Glo ATP luminescence; shares compounds with PLK1 PBD inh; Potency, µM (series often up to 76.9 µM), for the others: at the top dose activity change, negative = inhibition, hits mostly inhibitors; 890 compounds, 67% hits; note: potency is the fitted concentration of half-maximal effect; % is set by controls: 0 for no effect and ±100 for the full control effect; nearly all actives have a fitted effect of over 70% in size
TbPYK orthogonal – orthogonal confirmation of Trypanosoma brucei pyruvate kinase inhibitors; shares compounds with PLK1 PBD inh; recombinant TbPYK, ADP-Glo luminescence, 60 min; Potency, µM (titrated, usually from 76.9 µM), inactives show at the highest dose activity change, negative = inhibition, hits mostly inhibitors; 890 compounds, 62% hits; AID 720584; note: potency is the fitted concentration of half-maximal effect; % is set by controls: 0 for no effect and ±100 for the full control effect; nearly all actives have a fitted effect of over 75% in size
Numbers without * were called inactive; ? = inconclusive; . = no result shown. Calls come from the whole dose curve; as a rule, active = well fitted curve in the direction sought with a large enough effect; inconclusive = small, poorly fitted or top-dose-only effect, or another doubt; inactive = no such curve, though single readings can be large; an effect the other way counts as inactive or inconclusive.

SMILES	PKM2 activator	VDR inhibitor	GCN5L2 inh	PLK1 PBD inh	GLS inh	Mito fusion yeast	HeLa tox	others
CCOC(=O)C(C)(C)N(Cc1ccccc1C)S(=O)(=O)c1ccc(Cl)c([N+](=O)[O-])c1	-1%	-15%	-8%	-10%	-1%	-9%	.	TbPYK confirm=3%;TbPYK orthogonal=2%
C/C=C\C=C/C(=O)Nc1cccc(C2=NOC3(C2)C[C@@H](C(N)=O)N(C(=O)/C=C/C=C\C)C3)c1 (stereo not given in full)	1.4µM*	?	-35%	?	11µM*	-57%	4
COc1cccc(NC(=O)CSc2nnc(-c3ccc(C)cc3)o2)c1	1.3µM*	-13%	-3%	3%	-12%	-6%	8
O=C(Cc1cccs1)N1CCCC(c2nc3c(nnn3Cc3cccc(Cl)c3)c(=O)[nH]2)C1 (stereo not given)	16µM*	25%	-5%	-12%	9%	4%	-12
Cc1cc2c(s1)c1cnn(Cc3cccc(Cl)c3)c(=O)c1n2C	.	.	.	.	.	.	-1
Cc1ccc2ncc3c(-c4ccc(F)cc4)nn(-c4cccc(F)c4)c3c2c1	.	2%	0%	.	2%	.	.
COc1ccc(S(=O)(=O)N2CCN(S(=O)(=O)c3c(F)cccc3F)CC2)cc1	.	.	2%	.	.	5%	4
Cn1c(SCC(=O)NC2CCCCC2)nnc1-c1cccc(N)c1	-14%	-2%	-6%	-16%	1%	3%	.	TbPYK confirm=?;TbPYK orthogonal=?
CN1CCN(C(CNS(=O)(=O)c2ccc([N+](=O)[O-])cc2)c2ccc(F)cc2)CC1 (stereo not given)	.	-11%	-2%	-9%	-4%	10%	.
O=S(=O)(c1ccc2c(c1)OCCO2)C1CCN(S(=O)(=O)c2c(F)cccc2F)CC1	.	.	.	.	.	.	?
COc1ccc(N(CC(=O)NCc2ccccc2OC)S(=O)(=O)c2ccc(C)cc2)cc1Cl	2%	0%	?	-14%	13%	5%	.
O=c1[nH]c(CN2CCN(c3ccc(O)cc3)CC2)nc2scc(-c3ccc(Cl)cc3)c12	2.8µM*	-9%	-2%	5%	-4%	9%	-7
c1cc2c(cc1CN1CCOCC1)OCO2	0%	-12%	-4%	-7%	2%	0%	.	TbPYK confirm=12%;TbPYK orthogonal=-3%
CC(NS(=O)(=O)c1cc2c3c(c1)CCC(=O)N3CCC2)c1ccccc1 (stereo not given)	.	-19%	-7%	-4%	-1%	13%	.
Cc1cccc(N2CCN(C(=O)c3c(C)nn(Cc4ccccc4Cl)c3C)CC2)c1C	3.5µM*	12%	-9%	-7%	6%	2%	?
Cc1cc(C)n(S(=O)(=O)c2ccc3oc(=O)ccc3c2)n1	.	9%	3%	-18%	-13%	14%	.
Cc1ccc(-c2nc3ccccc3n2C)o1	-71%	-19%	-3%	-11%	15%	-9%	.	TbPYK confirm=?;TbPYK orthogonal=-7%
COc1ccc(S(=O)(=O)c2ccc(O)cc2)cc1	4.5µM*	-1%	-12%	?	0%	-5%	0
O=S(=O)(NCCCNS(=O)(=O)c1c(F)cccc1F)c1ccc2c(c1)OCCO2	.	-8%	-2%	.	2%	-3%	-2
O=S(=O)(NC1CCN(S(=O)(=O)c2c(F)cccc2F)CC1)c1ccc2c(c1)OCCO2	.	4%	-14%	.	-1%	.	-29
COc1ccc(C(=O)N/N=C/c2ccc(N3CCOCC3)o2)cc1OC	2.5µM*	?	-24%	-14%	-4%	11%	1	TbPYK confirm=-7%;TbPYK orthogonal=?
COc1ccccc1C(=O)Nc1onc(C)c1C#N	-2%	11%	-7%	-2%	1%	-2%	.
